Assay outcomes from PubChem BioAssay.
Shown are actives, neighbours in structure and some others; about 8.2% of the full set was active somewhere.
SW480 rereplic: DNA re-replication induction in SW480 cells; Potency, µM (series often up to 46.1 µM), without a hit: at the highest dose re-replication activation, usual class: activators; 340,000 compounds, 1.8% hits; SW480 DNA re-replication, Hoechst DNA content imaging, 48 h; AID 624297; note: % of control where 0% means no effect; nearly all actives have a fitted effect of over 55% in size
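Cells (250 per well) received 23 nL compound or DMSO by pin tool and were kept 48 hr at 37 C, 5% CO2. Nuclei were then stained with Hoechst for 40 min and scanned for DNA content.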
ELG1 repair inh: blocks ELG1-dependent DNA repair in HEK293T cells; Potency, µM (titrated, usually from 46.1 µM), inactives show at the top dose activity change, negative = inhibition, usual class: inhibitors; HEK293T ELG1-luciferase reporter, luminescence, 16 h; DNA damage induced by 5-fluorouridine; 330,000 compounds, 2.3% hits; note: % is set by controls: 0 for no effect and ±100 for the full control effect; nearly all actives have a fitted effect of over 55% in size
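Luminescence from the luciferase reporter, measured 30 min after ONE-Glo reagent at room temperature, was the read-out. Beforehand, 2,000 cells per well were exposed for 16 hr at 37 °C to 5-fluorouridine together with compound or vehicle.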
KB-V1 cytotox: kills drug-selected multidrug resistant KB-V1 cells; KB-V1 MDR cells viability, CellTiter-Glo, 72 h; Potency, µM (highest dose often 46.1 µM), usual class: cytotoxic; 400,000 compounds, 3.4% hits; AID 1347076; note: % is set by controls: 0 for no effect and ±100 for the full control effect; nearly all actives have a fitted effect of over 60% in size
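Luminescent ATP read-out (CellTiter-Glo, 10 min) measures survival of drug-selected KB-V1 MDR cells after 72 h, 37 degrees C compound exposure. Medium: phenol-red-free DMEM, 10% FBS. Values from fitted concentration-response curves.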
KB-3-1 cytotox: KB-3-1 parental cell cytotoxicity; KB-3-1 viability, CellTiter-Glo ATP luminescence, 72 h; Potency, µM (titrated, usually from 46.1 µM), usual class: cytotoxic; 400,000 compounds, 1.4% hits; note: % is set by controls: 0 for no effect and ±100 for the full control effect; nearly all actives have a fitted effect of over 60% in size
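Cytotoxicity in the drug-sensitive parental line KB-3-1 was scored as loss of CellTiter-Glo luminescence following 72 h incubation with compound. Values come from curve fitting of normalized concentration-response data.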
MCF10A rereplic: inducers of DNA re-replication in MCF 10A breast cells; Potency, µM (top dose mostly 46.1 µM), inactives show at the highest dose activity, positive = re-replication, hits mostly activators; 350,000 compounds, 2.9% hits; MCF 10A DNA re-replication, Hoechst nuclear intensity, 48 h; note: % of control where 0% means no effect; nearly all actives have a fitted effect of over 50% in size
Active calls of the source: *; i = inactive; ? = inconclusive; nt = no result shown; [ ] = dose if it differs, or a comment. Calls come from the whole dose curve; as a rule, active = well fitted curve in the direction sought with a large enough effect; inconclusive = small, poorly fitted or top-dose-only effect, or another doubt; inactive = no such curve, though single readings can be large; an effect the other way counts as inactive or inconclusive. Potency is the fitted concentration of half-maximal effect.

SMILES | SW480 rereplic | ELG1 repair inh | KB-V1 cytotox | KB-3-1 cytotox | MCF10A rereplic
CC(C)(C)C(=O)N1CCN(c2ncnc3scc(-c4ccccc4)c23)CC1 | 24% | ? | 15µM* | ? | 8%
CCN(C(=O)COC(=O)/C=C/c1cccc(Br)c1)C1CCS(=O)(=O)C1 (centres undefined) | ? | -24% | i | i | ?
CC(Sc1nc2ccccc2s1)C(=O)Nc1nnc(C(C)C)s1 (centres undefined) | -8% | 3% | i | i | 0%
CC(=O)c1ccc(N2CCN(C(=O)c3c(-c4ccccc4Cl)noc3C)CC2)cc1 | -2% | -16% | nt | nt | 3%
COc1ccc(/C=C/C(=O)NCc2c(C)nn(C)c2C)cc1COc1ccc(Br)cc1 | ? | -16% | i | i | 3.7µM*
COc1ccc(C=CC(=O)c2c(OC)cc(OC)c(OC)c2O)cc1 | ? | nt | ? | i | ?
c1cncc(-c2nc(NCc3ccc4c(c3)OCO4)c3ccccc3n2)c1 | ? | 21µM* | i | ? | -4%
Cc1c(C(=O)Nc2c(F)cccc2F)sc2ncn(Cc3ccccc3F)c(=O)c12 | nt | nt | i | i | nt
O=C1c2cccc3cccc(c23)C(=O)N1c1ccccn1 | 6% | 2% | i | i | 0%
O=[N+]([O-])c1ccc(N2CCN(CCOc3nonc3-c3ccccc3)CC2)c(Cl)c1 | -3% | -7% | i | i | -23%
O=C(CC[C@H]1O[C@@H](n2ccc(=O)[nH]c2=O)[C@H](O)[C@@H]1O)N[C@@H](Cc1ccccc1)C(=O)NCC1CCCO1 (some centres undefined) | nt | nt | 7.3µM* | i | nt
Cc1[nH]c2ccccc2c1/C=N/Nc1ccccc1[N+](=O)[O-] | -4% | ? | ? | ? | 4%
COc1cc([N+](=O)[O-])cc(/C=N/NC(=O)Cn2cncn2)c1O | -2% | ? | ? | ? | 16µM*
Oc1ccccc1-c1cc(-c2ccc(F)cc2)n[nH]1 | -2% | ? | ? | ? | ?
COc1cc(OC)cc(C(=O)N[C@H](C(=O)Nc2nc(-c3ccc(OC)c(OC)c3)cs2)C(C)C)c1 | 5% | 21µM* | ? | ? | ?
COc1ccc(C#Cc2c(C=O)n(C)c3ccccc23)cc1 | 21µM* | 25% | i | ? | ?
CC(C(=O)Nc1ccc(Cl)cc1)c1ncc(C(F)(F)F)cc1Cl (centres undefined) | ? | ? | 26µM* | i | ?
O=C(Nc1ccc(Cl)cn1)c1ccc(COc2ccccc2Br)o1 | -10% | ? | ? | i | ?
CC1(C)CC2CC(C)(CN2S(=O)(=O)c2ccccc2[N+](=O)[O-])C1 (centres undefined) | -2% | ? | i | i | 30%
O=C(NCCCN1CCOCC1)c1cc(-c2ccccc2)nc2ccccc12 | -4% | 4% | i | i | 6%
COc1ccc(-c2cn[nH]c2-c2ccc(OCc3ccc([N+](=O)[O-])cc3)cc2O)cc1OC | 4% | ? | 4.1µM* | ? | -1%
CCCC(=O)Nc1ccc(C(=O)N/N=C/c2ccc([N+](=O)[O-])o2)cc1 | 16µM* | ? | i | ? | 3.3µM*
CCOC(CNCc1cc(C)c2[nH]c3ccccc3c2c1C)OCC | ? | nt | ? | i | ?
CCN(C(=O)COC(=O)/C=C/c1c(C)nn(Cc2ccc(C)cc2)c1C)C1CCS(=O)(=O)C1 (centres undefined) | 16µM* | -15% | i | i | -3%[9.22 µM]
COc1ccc(/C=N/Nc2nc(C)cc(-c3ccccc3)n2)cc1OC | ? | ? | i | i | ?
COC(=O)C(Cc1c[nH]c2ccccc12)NC(=O)CNC(C)=O (centres undefined) | -5% | 11% | ? | i | 5%
COc1ccc(-c2cc(C(=O)Nc3cccc(S(=O)(=O)NCc4ccco4)c3)c3ccccc3n2)cc1OC | ? | 5.2µM* | ? | i | 12µM*
CCOC(=O)c1c(NC(=O)c2ccc(S(=O)(=O)N(C)C3CCCCC3)cc2)sc2c1CCN(C(C)C)C2 | nt | nt | i | i | nt
CCc1ccc(/C=N/NC(=O)c2cc(-c3cccc([N+](=O)[O-])c3)n[nH]2)cc1 | 23µM* | ? | ? | ? | 5.2µM*
